Our source for the Potency values is PubChem BioAssay AID743326 (National Center for Advancing Translational Sciences (NCATS), 2014).

The source made the active and inactive calls. Entries that show only a call come without a potency. The call rests on the fitted dose curve. Numbered stars: 1 amine (or outer) side, 2 acyl side, 3 side chain; on linkers, the order of the positions; unused ones are H or OH. Bridge positions count the residues as written; N and C are the ends. Square brackets hold non-standard residues; d marks the D form. Peptide text beside a SMILES is read from it. I, II: the chains in the order shown. Actinocin(9to1) = Cc1c2oc3c(C)ccc(C(=O)[*:1])c3nc-2c(C(=O)[*:2])c(N)c1=O; NMeV = CN[CH](C(=O)O)C(C)C; Sar = CNCC(=O)O

The experiment is described as follows: qHTS profiling of Chloroquine Analogs as inhibitors of Plasmodium falciparum (DD2) proliferation. Conditions: Potency: Plasmodium falciparum Dd2 proliferation inhibition; series mostly up to 28.7 µM. The text has this: Plasmodium falciparum is a virulent malarial parasite that kills 1-2 million people worldwide each year. Transmitted by mosquitoes, the sporozoite form of the parasite enters the blood stream to infect hepatocytes, where they become merozoites that infect red blood cells (erythrocytes). Within erythrocytes, merozoites begin a […] cycle of growth and division, after which the parasite is released to infect new red blood cells. Gametocytes, which form within erythrocytes as well, circulate in the bloodstream and are ingested by the mosquito, thereby completing the life cycle. To profile malarial isolates for differential chemical responses and to identify inhibitors of malarial growth, an assay that measures P. falciparum growth and replication within erythrocytes was employed. This assay uses a DNA binding fluorescent dye (SYBR Green) to detect parasite DNA following cell lysis. Because mature erythrocytes lack DNA, only Plasmodium-derived DNA is detected.
The SYBR Green viability assay was adapted from a method described previously (Plouffe et al., 2008). For screening 3 ul culture medium was dispensed into 1536 well black clear bottom plates (Aurora Biotechnologies) using a Multidrop Combi (Thermo Fisher Scientific Inc.), 23 nL compounds in DMSO were added by a pin tool (Kalypsys), and 5 ul of erythrocytes infected with P. falciparum (0.3% parasitemia, 2.5% hematocrit final concentration) were added. The plates were incubated at 37 C in a humidified incubator in 5% CO2 for 72 h, and 2 ul lysis buffer (20 mM Tris HCl, 10 mM EDTA, 0.16% saponin, 1.6% triton X, 10X SYBR Green I supplied as 10,000X […] by Invitrogen) was added to each well. The plates were mixed for 25 sec with gentle shaking and incubated overnight at room temperature in the dark. The following morning, fluorescence intensity at 485(14) nm excitation and 535(25) nm emission wavelengths was measured on an EnVision (Perkin Elmer) plate reader. Plate reads were normalized relative to the control inhibitor (0.29 uM artemisinin) and vehicle (DMSO) wells present on each plate and then corrected by an algorithm using vehicle-only control plates at the beginning and end of the compound plate stack.
Background: In qHTS, concentration-response curves come from the screen itself.
Turning to `COC(=O)C1C2CC3c4[nH]c5cc(OC)ccc5c4CCN3CC2CC(OC(=O)c2cc(OC)c(OC)c(OC)c2)C1OC` (stereo not given), the Potency result was “inactive”.

On to `CCN(CC)CCOc1ccc2c(=O)c3ccc(Cl)cc3n(CCN(CC)CC)c2c1`, for which the Potency is 1330 nM (active).

Take `COc1ccc2nc3cc(Cl)ccc3c(Nc3cc(CN4CCCC4)c(O)c(CN4CCCC4)c3)c2n1`: the Potency entry was “inactive”.

For `Clc1ccc(COC(Cn2ccnc2)c2ccc(Cl)cc2Cl)c(Cl)c1` (stereo not given), the Potency entry is “inactive”.

As for `C=CCON=C(C[C@H]1O[C@@H]2O[C@]3(C)CC[C@@H]4[C@H](C)CC[C@@H]([C@H]1C)[C@@]24OO3)[C@H]1O[C@@H]2O[C@]3(C)CC[C@H]4[C@H](C)CC[C@@H]([C@@H]1C)[C@@]24OO3`, the Potency result is “inactive”.

For the molecule `COc1cc2c(cc1C(F)(F)F)N(C(=O)Nc1cc(F)cc(-c3cccnc3)c1)CC2`, the Potency result was “inactive”.

As to `C[C@@H]1[C@@H](CC(C[C@H]2O[C@@H]3O[C@]4(C)CC[C@@H]5[C@H](C)CC[C@@H]([C@H]2C)[C@@]35OO4)C[S+](=O)([O-])c2ccc(COC(=O)N(C)C)cc2)O[C@@H]2O[C@]3(C)CC[C@H]4[C@H](C)CC[C@@H]1[C@@]24OO3` (stereo not given in full), the Potency result is “inactive”.

Turning to `COc1ccc(CCN(C)CCCC(C#N)(c2ccc(OC)c(OC)c2)C(C)C)cc1OC` (stereo not given), the Potency entry is “inactive”.

Take `CC(CNC1CCCCC1)OC(=O)c1ccccc1` (stereo not given): the Potency entry is “inactive”.

For `C[C@H]1Cc2c([nH]c3cc(Cl)c(F)cc23)[C@@]2(N1)C(=O)Nc1ccc(Cl)cc12`, the Potency entry was “inactive”.

Turning to `COc1ncnc(NS(=O)(=O)c2ccc(N)cc2)c1OC`, the Potency was 1880 nM (active).

As to `Cc1c2oc3c(C)ccc(C(=O)NC4C(=O)NC(C(C)C)C(=O)N5CCCC5C(=O)N(C)CC(=O)N(C)C(C(C)C)C(=O)OC4C)c3nc-2c(C(=O)NC2C(=O)NC(C(C)C)C(=O)N3CCCC3C(=O)N(C)CC(=O)N(C)C(C(C)C)C(=O)OC2C)c(N)c1=O` (stereo not given) (I: TVP[Sar][NMeV] / II: TVP[Sar][NMeV]; ester I:1-I:C, II:1-II:C; linker I:N-II:N via Actinocin(9to1); configuration not given here), the Potency was 2.4 nM (active).

As for `CSc1cccc(NC(=O)CC[C@H]2O[C@@H]3O[C@]4(C)CC[C@H]5[C@H](C)CC[C@@H]([C@@H]2C)[C@@]35OO4)c1`, the Potency is 26.6 nM (active).

As to `CC[C@@H](C)[C@H]1O[C@]2(CC[C@H]1C)C[C@@H]1C[C@@H](CC=C(C)[C@@H](O[C@H]3C[C@H](OC)[C@@H](O[C@H]4C[C@H](OC)[C@@H](O)[C@H](C)O4)[C@H](C)O3)[C@@H](C)C=CC=C3CO[C@@H]4[C@H](O)C(C)=C[C@@H](C(=O)O1)[C@]34O)O2`, the Potency result was “inactive”.

As to `CC1=CC(=O)c2ccccc2C1=O`, the Potency entry is “inactive”.

As to `CN([C@@H](Cc1ccc(OS(=O)(=O)c2cccc3cnccc23)cc1)C(=O)N1CCN(c2ccccc2)CC1)S(=O)(=O)c1cccc2cnccc12`, the Potency result was “inactive”.

Take `COc1cccc(CCc2ccccc2OCC(CN(C)C)OC(=O)CCC(=O)O)c1` (stereo not given): the Potency was 943 nM (active).

For the molecule `CCCCN(CCCC)CCC(O)c1cc2c(Cl)cc(Cl)cc2c2cc(C(F)(F)F)ccc12` (stereo not given), the Potency entry was “inactive”.

`C#C[C@]1(O)CC[C@@H]2[C@H]3CCC4=CC(=O)CC[C@H]4[C@H]3C(=C)C[C@@]21CC`: the Potency entry is “inactive”.

Consider `CNC(=O)c1cc(Oc2ccc(NC(=O)Nc3ccc(Cl)c(C(F)(F)F)c3)cc2)ccn1`, for which the Potency result is “inactive”.

In the case of `CCOc1ccc(F)cc1C1(O)C(N)=Nc2ccc(Cl)cc21` (stereo not given), the Potency is 66.8 nM (active).

For `CN(C)c1ccc2nc3ccc(=[N+](C)C)cc-3sc2c1`, the Potency is 6.9 nM (active).

With `CCc1nc(N)nc(N)c1-c1ccc(Cl)cc1`, the Potency result is “inactive”.

Take `C[C@H](N)CN1CCc2ccc(Br)cc21`: the Potency was 1880 nM (active).

For `C/C(=C\c1csc(C)n1)[C@@H]1C[C@@H]2O[C@]2(C)CCC[C@H](C)[C@H](O)[C@@H](C)C(=O)C(C)(C)[C@@H](O)CC(=O)O1`, the Potency entry was “inactive”.

Take `OB1OCc2cc(F)ccc21`: the Potency result was “inactive”.

In the case of `CC[C@H]1OC(=O)[C@H](C)[C@@H](O[C@H]2C[C@@](C)(OC)[C@@H](O)[C@H](C)O2)[C@H](C)[C@@H](O[C@@H]2O[C@H](C)C[C@H](N(C)C)[C@@H]2O)[C@](C)(O)C[C@@H](C)CN(C)[C@H](C)[C@@H](O)[C@]1(C)O`, the Potency result was “inactive”.

Consider `Cc1cccc(C)c1NC(=O)C(C)N` (stereo not given), for which the Potency result was “inactive”.

`C[C@@H]1CC[C@H]2[C@@H](C)C(=O)O[C@@H]3OC4(C)CC[C@@H]1C32OO4` (stereo not given in full): the Potency result was “inactive”.

As to `CC(C)N=C(N)N=C(N)Nc1ccc(Cl)cc1`, the Potency entry was “inactive”.

On to `C[C@@H]1[C@@H](CC(C[C@H]2O[C@@H]3O[C@]4(C)CC[C@@H]5[C@H](C)CC[C@@H]([C@H]2C)[C@@]35OO4)C(=O)NCc2ccc(F)cc2)O[C@@H]2O[C@]3(C)CC[C@H]4[C@H](C)CC[C@@H]1[C@@]24OO3` (stereo not given in full), for which the Potency result was “inactive”.

For `O=C(C[C@@H]1NCCC[C@@H]1O)Cn1cnc2ccccc2c1=O`, the Potency result was “inactive”.

Turning to `Cc1cccc(C)c1OCC(=O)N[C@@H](Cc1ccccc1)[C@@H](O)C[C@H](Cc1ccccc1)NC(=O)[C@H](C(C)C)N1CCCNC1=O`, the Potency entry was “inactive”.

Take `O=CN(O)CCCP(=O)(O)O`: the Potency result is “inactive”.

Regarding `Cc1nc2c(C#N)cccc2n1-c1ccc(C(=O)NC2CC2)s1`, the Potency entry was “inactive”.

As to `O=C(O)c1cn(C2CC2)c2cc(N3CCNCC3)c(F)cc2c1=O`, the Potency entry is “inactive”.

As to `CCOc1ccccc1O[C@H](c1ccccc1)[C@H]1CNCCO1`, the Potency result was “inactive”.

Regarding `C[C@H]1c2cccc(O)c2C(O)=C2C(=O)[C@]3(O)C(O)=C(C(N)=O)C(=O)[C@@H](N(C)C)[C@@H]3[C@@H](O)[C@@H]21`, the Potency entry was “inactive”.

For `CO[C@H]1O[C@@H]2O[C@@]3(C)CC[C@@H]4[C@@H](C)CC[C@@H]([C@H]1C)[C@@]24OO3`, the Potency entry was “inactive”.

In the case of `CC(C)(C)c1cc(O)c(CN)c(C(C)(C)C)c1`, the Potency entry is “inactive”.
